# Assay results from ChEMBL document CHEMBL3988442, “University of Dundee, Small-Polar-MMV Screening Library” (2021).
# In all, about 53,000 compounds went through this assay and about 900 (1.7%) showed an effect of 50% or more. The list comes from a sample in which strong results are over-represented; it also holds similar structures and randomly drawn compounds.
# System: Mycobacterium tuberculosis
# Assay: Cornell - Phenotypic assay to identify agents that inhibit growth of Mycobacterium tuberculosis
# Format: functional
# Design: scale not given: direction of the effect not stated beside the values
# Conditions: 10 mM as filed; unlikely as a test dose
row,Compound,Percent Effect
1,COc1ccc(CNC(C)c2ccc(Cl)cc2)c(OC)c1OC (stereo not given),4.187%
2,NC(CC1CCCC1)c1ccc(Oc2ccccc2)cc1 (stereo not given),105%
3,Cl.Cn1cncc1CN1CCc2nc3sccc3c(=O)n2CC1,43.45%
4,CCN(CC)CCCNCc1cc2cc(C)ccc2[nH]c1=O,4.422%
5,CN(CCc1ncnn1-c1ccccc1Cl)C1CCS(=O)(=O)C1 (stereo not given),-16.6%
6,Cc1ccc(NC2CCN(C(=O)Cc3cccs3)CC2)nn1,-3.843%
7,COc1ccc(OCc2cc(C(=O)N3C[C@@H](C)O[C@@H](C)C3)n[nH]2)c(Cl)c1,4.963%
8,CCn1c(C)nnc1SCCn1cc(-c2nccs2)nn1,-8.266%
9,O=C(Cc1ccn[nH]1)Nc1cncc(Br)c1O,104.6%
10,CN(C)C(=O)N1CC2(CCNCC2)c2cc(Cl)ccc21.Cl,-44.55%
11,CC(=O)N1CCOC(Cc2cccc(C(F)(F)F)c2)C1 (stereo not given),25.26%
12,COCc1nc2cc(NCc3sc(C)nc3C)ccc2o1,97.37%
13,COc1ccccc1CC(=O)NC(C)c1nc2cccnc2n1C(C)C (stereo not given),-9.677%
14,CCC(O)CN1CCN(C(=O)c2ccc(Cn3cccc3)cc2)CC1 (stereo not given),-35.22%
15,Cc1cccc(-c2ccc(C(=O)N3CCN(C(C)C)CC3)c(=O)[nH]2)c1,26.41%
16,O=C(CC1CC1)NC[C@]12COC[C@H]1CN(c1ncccn1)C2.O=C(O)C(F)(F)F,0.6787%
17,CCC(Nc1nc(C(C)C)nc2c1cnn2C)c1ccncc1 (stereo not given),25.2%
18,CC1(Cc2ccc(F)cc2)Cc2cc(C(=O)NCCO)ccc2O1 (stereo not given),0.603%
19,COc1c(C)cnc(CN2CCCC2c2noc(C)n2)c1C (stereo not given),-16.92%
20,Cc1ccc(CC(=O)NC(C)C(=O)N2CCS(=O)(=O)CC2)s1 (stereo not given),63.58%
21,O=C(NCCC1COc2ccccc2O1)c1ccc(N2CC(O)C2)nc1 (stereo not given),-14.99%
22,CN1C[C@@H](N)C[C@H]1C(=O)N1CCC(Cc2ccc(F)cc2)CC1,-16.49%
23,CC(C)Nc1nc(C(=O)Nc2ccccn2)cs1,27.58%
24,Cc1ccc(-c2nc(CCNCc3ccncc3)co2)cc1,55.33%
25,COc1nn(C)c2c1CCCN(C(=O)c1cc[nH]n1)C2,12.29%
26,COc1ccc(CCN(C)C(=O)c2cc(C(C)=O)c[nH]2)cc1OC,-7.568%
27,O=C(CN(Cc1ccccc1)CC1CCOCC1)NC(=O)NC1CC1,16.06%

row,Compound,Percent Effect
1,O=C(NCCC(=O)N1CCCC1)c1ccc(SCc2cccnc2)cc1,35.93%
2,CCOc1cccc2c1OCC(C(=O)NS(=O)(=O)c1cccs1)=C2,19.94%
3,CCCNC(=O)C(C)N1CCC(C(=O)Nc2cnn(CC)c2)CC1 (stereo not given),-1.052%
4,Cc1cc(NC(=O)NCc2ccncc2)ccc1OC(C)C,88.24%
5,Cc1cc(C)n(C2CCN(c3ncnc4sc5c(c34)CCNC5)C2)n1 (stereo not given),11.06%
6,c1cncc(CN2CCCCC2c2ccc(Nc3cnccn3)nc2)c1 (stereo not given),29.23%
7,Cc1ccnn1CCC(=O)N1CCCC[C@@]2(C)[C@@H]1CCC(=O)N2C,-72.7%
8,CCNC(=O)[C@@H]1C[C@@H](NC(=O)Cc2cc(C)no2)CN1Cc1ccsc1,-13.59%
9,Cc1nc(Nc2nnc(C)s2)cc(C2CCCN2c2ccncc2)n1 (stereo not given),-13.84%
10,N#Cc1cc(NS(=O)(=O)c2cc(C(=O)O)cc(Cl)c2Cl)ccc1F,13.91%
11,O=C(O)C(F)(F)F.O=C(O)C(F)(F)F.c1cnc(N2CC3(CCN(Cc4cccnc4)C3)C2)nc1,-25.95%
12,O=S(=O)(Nc1ccc(N2CCOCC2)cc1)c1cccc(F)c1,107.6%
13,O=C(O)c1cc(-c2ccn(CC3CC3)n2)n2ccccc12,99.83%
14,CCOc1ccc(NC(=O)NCc2csc(NC)n2)cc1C,21.98%
15,Cn1nccc1-c1ncc(-c2cc(C(=O)O)n(CC3CC3)c2)cn1,-21.93%
16,CCOc1nnc(CN(C)C2CCCN(c3cccnn3)C2)s1 (stereo not given),26.02%
17,CN(C)CCCNC(=O)c1ccccc1NC(=O)c1ccccc1Cl,2.69%
18,Fc1cccc(-c2cccc(N3CCC(NC4CCCOC4)CC3)c2)c1 (stereo not given),23.21%
19,CCc1ccc(CN2C[C@@H](c3nc(C)no3)C[C@H]3OCC[C@H]32)o1.O=C(O)C(F)(F)F,28.15%
20,CC(=O)c1cccc(NC(=O)Cn2nc(-c3cccs3)oc2=O)c1,-19.71%
21,CCN1CCN(C(C)(C)CNc2nc(C)cc(C3CCC3)n2)CC1,8.458%
22,COCc1cccc(NC(=O)N(C)Cc2ncc(C)c(OC)c2C)c1,-1.951%
23,Cc1nn(C)c(N(C)C)c1CNCc1ccnc(N2CCOCC2)c1,31.35%
24,Cc1nn(C)cc1CN1CCN(CC2(c3ccccc3)CC2)CC1,18.35%
25,COC1COC2(CCN(Cc3ccccc3F)CC2)C1.O=C(O)C(F)(F)F (stereo not given),10.15%
26,CCOc1cccc2c1OCC(C(=O)NS(=O)(=O)c1cncc(Br)c1)=C2,44.21%
27,CC(C)(C)c1nc(CN(CCO)Cc2cc(Br)ccc2F)no1,21.92%

row,Compound,Percent Effect
1,CC(c1nnc(-c2ccccc2)o1)N1CCc2cncnc2C1 (stereo not given),-7.255%
2,CSc1sc2c(O)cc(=O)[nH]c2c1C(N)=O,28.59%
3,CC(C)n1ccc2c(NC(=O)c3n[nH]c4c3CCC4)cccc21,48.39%
4,COC(=O)N1CC2(CCNCC2)c2cc(Cl)ccc21.Cl,26.9%
5,CC(C)Cn1nc2ccc(S(=O)(=O)N3CCC(C)CC3)cn2c1=O,2.551%
6,O=C(NCCN1CCc2ccccc21)c1cc(-c2ccc(O)cc2)n[nH]1,53.46%
7,COc1cccc(CN2CCC(CO)(Cc3ccc(Cl)cc3)CC2)c1O,91.19%
8,FC(F)(F)c1cc(-c2cccs2)nc(N2CCN3CCCC3C2)n1 (stereo not given),24.42%
9,COc1ccc2c(c1)C1(CCN(Cc3nccs3)CC1)N(C)CC2.O=C(O)C(F)(F)F.O=C(O)C(F)(F)F,-9.444%
10,Cc1cc(C)n(CC2CN(CC(=O)NC(C3CC3)C3CC3)CCO2)n1 (stereo not given),-31.15%
11,Cc1nc(C)c2c(n1)CCN(Cc1ccco1)CC2,-0.9283%
12,Cn1cccc1C(O)CNC(=O)c1ccc(C(F)(F)F)cc1 (stereo not given),56.65%
13,CNC(=O)C1CCN(C(=O)NCc2ccc(-c3ccn[nH]3)cc2)CC1,-24.99%
14,Cc1cnc(N2CCCn3c(nnc3CN(C)C(C)C)C2)nc1.O=C(O)C(F)(F)F,8.261%
15,N#Cc1cccc(OCCN2CCNC(=O)C2c2cccs2)c1 (stereo not given),15.41%
16,O=C(O)C1CCCN1c1nc(-c2ccc(Cl)cc2)cc(C(F)(F)F)n1 (stereo not given),38.69%
17,Cc1c(CNCc2nn(-c3ccccc3)c3c2CCC3)cc(C#N)n1C,0.6388%
18,O=C(c1ccncc1)N1CCCC(C2=Nc3ccccc3S(=O)(=O)N2)C1 (stereo not given),43.45%
19,CCC(=O)N1CCC(c2ncc3c(n2)CCNC3)CC1,-31.27%
20,CN(C)C(=O)c1ccc2ccc(N3CCN(CC4CC4)CC3)n2c1,-12.17%
21,Fc1ccc(Nc2ccc(C3CCN(Cc4ncc[nH]4)CC3)nc2)nc1,12.33%
22,CCN(CCCNC(=O)Nc1ccccc1C(C)C)S(C)(=O)=O,-25.97%
23,CC(Cn1cncc1-c1cnn(C2CCCCC2)c1)N1CCCCC1.Cl (stereo not given),-3.197%
24,NC(=O)C1=NC2=NS(=O)(=O)c3ccccc3N2N1Cc1ccccc1Cl,106.2%
25,COc1ccc(NC(=O)N2CCC(c3nnc[nH]3)CC2)cc1C,16.56%
26,COC(=O)C(NC(=O)COC1CCCCC1)c1ccccc1 (stereo not given),43.33%
27,Cc1cc(C)n(C2CCCN(C(=O)c3ccc(N(C)C)nc3)C2)n1 (stereo not given),-19.67%

row,Compound,Percent Effect
1,Fc1ccccc1CC1CCN(Cc2cscn2)CC1,30.5%
2,Cc1nc(CNCC2CCCN2c2cccnn2)oc1C (stereo not given),5.973%
3,COC1(CNC(=O)c2ccoc2)CCSC1 (stereo not given),-5.057%
4,CCCn1cc(NC(=O)Nc2ccc(F)c(C(=O)NC)c2)cn1,69.43%
5,O=C(Nc1ccccc1OCCc1ccccn1)NC1CCOCC1,-20.67%
6,CN(CC(O)C1CC1)C(=O)Nc1cc(F)cc(Br)c1 (stereo not given),5.584%
7,CCS(=O)(=O)NCCNc1cc(-n2cccc2)ncn1,13.54%
8,Cc1cc(O)c(OCC(=O)/N=c2\[nH]c(C)c(C)s2)cn1,27.09%
9,Cc1cnc(-c2nc(O)c3c(n2)CN(C(=O)C2CCCC2)CC3)cn1,-5.983%
10,COc1cccc(OCc2cc(C(=O)N3CC(O)C3)n[nH]2)c1,3.061%
11,COc1ccc(C2(NCc3c(C)nc4c(C)cccn34)CCCC2)cc1.O=C(O)CC(O)(CC(=O)O)C(=O)O,60.04%
12,CC(=O)NCc1ccc(-c2ccccc2C(=O)O)cn1,56.71%
13,O=S(=O)(Nc1cnc(N2CCCC2)nc1)c1ccc(OC(F)(F)F)cc1,94.98%
14,CCc1nnc(CN(C)c2cc(C)nc3c(C)c(C)nn23)o1,-22.97%
15,Cc1ncccc1-c1cc2cccnc2n1CCCNC(=O)C1CC1.Cl,15.61%
16,Cc1cc(O)cc(=O)n1CCCC(=O)Nc1n[nH]c2cc(Br)ccc12,104.6%
17,Cc1noc(C)c1CN1CCO[C@H]2CNC[C@H]21.Cl.Cl,71.41%
18,Cc1nccc(-c2cccc(NCC(=O)N3CCOCC3)c2)n1,9.914%
19,Cc1ccc(CN(CCCn2ccnc2)Cc2ccccc2O)s1.O=C(O)CC(O)(CC(=O)O)C(=O)O,-13.23%
20,CCc1c(O)nc(SCC(=O)Nc2ccccc2)n(C(C)CC)c1=O (stereo not given),65.15%
21,Cc1ccc(CN2CCc3nnc(CN4CCCC4=O)n3CC2)s1.O=C(O)C(F)(F)F,32.68%
22,CCOCCCn1c(NC(=O)c2scnc2C)nc2ccccc21,74.98%
23,Clc1ccc(OCCc2cc(C3CCN(c4ncccn4)C3)n[nH]2)cc1 (stereo not given),81.19%
24,Cc1cnn(C2CN(Cc3nc(-c4ccccc4C)no3)C2)c1,-13.18%
